# Hits are enriched below; roughly 19% of the tested compounds scored in any of these assays.
# HT1080 IDH1KD tx: qHTS for induction of synthetic lethality in tumor cells producing 2HG: qHTS for the HT-1080-IDH1KD cell line. Potency, µM (doses to about 46.1 µM), inactives show at the highest dose activity, negative = toxicity, hits mostly cytotoxic. hit rate 2% among 360,000. HT-1080 IDH1 knockdown viability, ATP luminescence, 48 h;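 further: potency means the concentration at half of the fitted maximal effect; 0% = DMSO wells and -100% = cell-free medium wells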
#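 Knockdown cells (IDH1KD HT-1080) received compounds 2 h after plating at 750 cells/well and were kept 48 h at 37 °C in 5% FBS RPMI. A CellTiter-Glo luminescence read gave % activity for curve fitting.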
# TDP1 cell noCPT: qHTS for Inhibitors of human tyrosyl-DNA phosphodiesterase 1 (TDP1): qHTS in cells in absence of CPT; DT40 Tdp1-/- hTDP1 cells, no CPT, ATP luminescence, 48 h; Potency, µM (doses to about 46.2 µM), without a hit: at the top dose activity change, negative = growth inhibition, most hits filed as inhibitors; hit rate 15% among 420,000; AID 686978, 2013; further: potency means the concentration at half of the fitted maximal effect; nearly all actives have a fitted effect of over 55% in size
#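 Compound effects on proliferation are scored in DT40 Tdp1-/-;hTDP1 cells in the absence of CPT. ATP levels (CellTiter-Glo luminescence) are recorded after a ≥48 hr, 37 °C incubation.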
# TDP1 cell CPT: qHTS for Inhibitors of human tyrosyl-DNA phosphodiesterase 1 (TDP1): qHTS in cells in presence of CPT | hit rate 12% among 420,000 | chicken DT40 Tdp1-/-;hTDP1 cells + 20 nM CPT, ATP luminescence, 48 h | AID 686979, 2013 | Potency, µM (doses to about 46.2 µM), without a hit: top-dose activity change, negative = growth inhibition, actives largely listed as inhibitors; further: potency means the concentration at half of the fitted maximal effect; nearly all actives have a fitted effect of over 55% in size
#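 Chicken DT40 Tdp1-/- cells complemented with human TDP1, 400 cells/well, exposed to compounds plus 20 nM camptothecin for at least 48 h at 37 C; viability read as ATP content by CellTiter-Glo luminescence.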
# HT1080-NT tox: qHTS for induction of synthetic lethality in tumor cells producing 2HG: qHTS for the HT-1080-NT fibrosarcoma cell line; Potency, µM (titrated, usually from 46.1 µM), for the others: at the top dose activity, negative = less viability, most hits filed as cytotoxic; HT-1080-NT fibrosarcoma viability, CellTiter-Glo ATP luminescence, 48 h; hit rate 1.6% among 360,000;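 further: NT is the 2HG producing partner of a matched IDH1 knockdown line; potency means the concentration at half of the fitted maximal effect; 0% = DMSO-treated cells and -100% = media-only wells without cells; nearly all actives have a fitted effect of over 55% in size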
#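 Fibrosarcoma NT cells, 750 per well in 5% FBS RPMI, were exposed to compound for 48 hours. Viability: CellTiter-Glo luminescence.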
# IL1B secr inh: qHTS for Inhibitors of Inflammasome Signaling: IL-1-beta AlphaLISA Primary Screen | THP-1 LPS/ATP IL-1B secretion, AlphaLISA, 16 h; stronger effect = lower value | activity change, % at 57.5 µM | hit rate 4.7% among 360,000 | AID 743279, 2014; in the data active means activity change below about -50%; inconclusive means mostly about -30% to -49%
#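 Secreted IL-1B measured by AlphaLISA bead assay after 16 h compound exposure of THP-1 cells; compounds (final up to 57.5 uM) added 1 h before LPS (250 ng/mL) and ATP (1.25 mM) stimulation; lower signal means less secretion.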
# uPA surface inh: qHTS for Inhibitors of Cell Surface uPA Generation | cell surface uPA generation assay, qHTS | Potency, µM (highest dose often 38.3 µM), for the others: at the top dose activity change, negative = inhibition, actives largely listed as inhibitors | hit rate 0.31% among 330,000 | AID 540303, 2011; active means well fitted inhibition curve with a large enough effect; inconclusive means small, poorly fitted or top-dose-only effect; inactive means no such curve, though single readings can be large or run the other way; tested in mouse RAW 264.7 cells; further: potency means the concentration at half of the fitted maximal effect; nearly all actives have a fitted effect of over 55% in size
# * = called active by the depositor; i = inactive; ? = inconclusive; . = not tested or not shown. Unless noted, the call rests on the fitted dose curve; in most records, active means well fitted curve in the direction sought with a large enough effect; inconclusive means small, poorly fitted or top-dose-only effect, or another doubt; inactive means no such curve, though single readings can be large; an effect the other way counts as inactive or inconclusive. Unless noted, on the % scale 0 is the no-effect control and ±100 the full control effect.
SMILES,HT1080 IDH1KD tx,TDP1 cell noCPT,TDP1 cell CPT,HT1080-NT tox,IL1B secr inh,uPA surface inh
CCN(CC)CCn1c(NC(=O)c2ccc(C)cc2)nc2ccccc21,-10%,?,-19%,?,44,-3%
O=C(C[C@H]1C/C=C\C[C@H](NC(=O)OCC2c3ccccc3-c3ccccc32)C(=O)OC[C@H]2CCCN2C1=O)NCCO,-3%,16µM*,12µM*,1%,31,16%
Cc1cc(NC(=O)c2ccccc2)n(-c2nc3ccccc3[nH]2)n1,8%,-7%,?,11%,-2,7%
O=C(O)c1cc([N+](=O)[O-])ccc1-c1ccc([N+](=O)[O-])cc1C(=O)O,17%,3%,2%,9%,?,.
COc1ccc(C(=O)O/N=C(\N)c2ccccn2)c(OC)c1,-33%,?,-22%,-25%,-9,-29%
O=C1NCCOC(=O)[C@@H](Cc2ccc(F)cc2)C/C=C\C[C@@H]1CC(=O)N(CCO)Cc1ccccc1,1%,21µM*,18µM*,0%,8,15%
COc1ccc2c(c1OC)C(=O)N1N=C(c3ccc(F)cc3)CC21 (configuration not stated),2%,16µM*,?,-2%,1,-9%
COc1cc(/C=C/C(=O)c2ccc3c(c2)OCCO3)cc(Br)c1OCC(=O)N(C)C,3.7µM*,7.3µM*,8.2µM*,4.6µM*,-104*,0%
CC(=O)C1=C(C)NC(SCc2ccc(C#N)cc2)=C(C#N)C1c1ccco1 (configuration not stated),-1%,?,?,-6%,8,-1%
CC1=C(C(=O)OC2CCCC2)C(c2cccc(Cl)c2Cl)CC(=O)N1 (configuration not stated),.,23µM*,?,.,.,.
CCOc1ccc(NC(=O)CSC2=C(C#N)C(c3ccc4c(c3)OCO4)CC(=O)N2)cc1 (configuration not stated),?,-27%,-26%,-9%,-55*,2%
N#Cc1ccccc1NC(=O)COc1ccccc1C(=O)Nc1ccccc1,-11%,?,16µM*,-14%,0,3%
COc1ccccc1N1CCN(C(=S)Nc2ccc3nc(N4CCOCC4)cc(C)c3c2)CC1,?,?,?,0%,-168*,0%
Cc1oc(-c2ccc(C(=O)NCc3ccccc3)cc2)nc1CS(=O)(=O)c1ccccc1,.,?,-18%,.,.,.
CCC(CO)Nc1ccn2nc(-c3cc(OC)c(OC)c(OC)c3)cc2n1 (configuration not stated),-17%,15µM*,?,-16%,?,.
COc1cc2c(cc1NC(=S)Nc1cccc(C)c1)oc1ccccc12,?,?,?,10µM*,-3,.
Fc1ccc2nc(Nc3nc4cc5c(cc4s3)OCCO5)sc2c1,?,?,16µM*,-12%,0,4%
COc1cc(NC(=O)c2cc3c(s2)-c2ccccc2OC3)cc(OC)c1OC,.,8.2µM*,16µM*,.,.,.
CCn1cc(C(=O)N(C)CC(OC)OC)c(=O)c2cc(S(=O)(=O)N3CCOCC3)ccc21,2%,2%,1%,1%,7,8%
Cc1cc(-c2nnc3n2N=C(c2ccccc2)CS3)n[nH]1,10%,-10%,8%,4%,.,7%
CCc1ccc(N(C)S(=O)(=O)c2ccc3[nH]cc(C(=O)NCC4CCCO4)c(=O)c3c2)cc1 (configuration not stated),.,15µM*,?,.,.,.

# Compound activity: PubChem BioAssay, National Center for Advancing Translational Sciences (NCATS)
